This note sets out measurements from PubChem BioAssay (EPA / NIEHS).

“And” between values parts separate entries of the source, which are not always exact repeats. Equal entries are not always repeated. More than one record can exist for a structure, and the calls need not agree. The source made the active and inactive calls. The calls were made as follows: active = hit-call score of the fitted dose curve at least 0.9, where 1 is the maximum; inactive = score below 0.9.

Read-out in assay [1]: Urokinase-type plasminogen activator receptor (uPAR), PLAUR (gene 5329)
Put plainly: BSK_BE3C_uPAR: BioMAP Diversity Plus: BE3C Assay for Urokinase-type plasminogen activator receptor (uPAR) Biomarker Activity (AID 2283039).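 As to outcome: uPAR protein level measured by ELISA on the cells; cells exposed to compound for one day before measurement.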 To be noted: primary human bronchial epithelial cells; actives raise or lower the signal. The procedure, abridged: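 ELISA readout of uPAR on human lung primary bronchial epithelial cells, 24 h post-dosing. Bidirectional curve fit relative to DMSO vehicle baseline; gain or loss of signal both scored.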

Read-out in assay [2]: Interleukin-6 (IL6), IL6 (gene 3569)
Put plainly: BSK_CASM3C_IL6: BioMAP Diversity Plus: CASM3C Assay for Interleukin-6 (IL6) Biomarker Activity for (AID 2283040). To be noted: primary human coronary artery smooth muscle cells; actives raise or lower the signal.

Read-out in assay [3]: Tissue plasminogen activator (tPA), PLAT (gene 5327)
Put plainly: BSK_BE3C_tPA: BioMAP Diversity Plus: BE3C Assay for Tissue plasminogen activator (tPA) Biomarker Activity (AID 2283041).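 As to outcome: tPA level quantified by ELISA one day after compound addition.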 To be noted: primary human bronchial epithelial cells; actives raise or lower the signal. The procedure, abridged:
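ELISA read-out of tPA on human primary bronchial epithelial cells, 24 h post-dosing; bidirectional fit vs DMSO negative control/baseline.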

Read-out in assay [4]: Interleukin-8 (IL8), CXCL8 (gene 3576)
The assay can be described thus: BSK_CASM3C_IL8: BioMAP Diversity Plus: CASM3C Assay for Interleukin-8 (IL8) Biomarker Activity (AID 2283042).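 Also: IL-8 protein level quantified by ELISA.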 To be noted: primary human coronary artery smooth muscle cells; actives raise or lower the signal.

Read-out in assay [5]: Human Leukocyte Antigen - DR isotype (HLADR), HLA-DRA (gene 3122)
The assay can be described thus: BSK_CASM3C_HLADR: BioMAP Diversity Plus: CASM3C Assay for Human Leukocyte Antigen - DR isotype (HLADR) Biomarker Activity (AID 2283043).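 Also: cell-surface HLA-DR protein level quantified by ELISA.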 To be noted: primary human coronary artery smooth muscle cells; actives raise or lower the signal.

Read-out in assay [6]: Macrophage colony-stimulating factor (MCSF), CSF1 (gene 1435)
The assay can be described thus: BSK_CASM3C_MCSF: BioMAP Diversity Plus: CASM3C Assay for Macrophage colony-stimulating factor (MCSF) Biomarker Activity (AID 2283044).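 Also: M-CSF protein amount quantified by ELISA after 24 h exposure.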 To be noted: primary human coronary artery smooth muscle cells; actives raise or lower the signal.

Read-out in assay [7]: Low-density lipoprotein receptor (LDLR), LDLR (gene 3949)
Put plainly: BSK_CASM3C_LDLR: BioMAP Diversity Plus: CASM3C Assay for Low-density lipoprotein receptor (LDLR) Biomarker Activity (AID 2283045).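 Also: LDLR protein level on the cell surface quantified by ELISA.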 To be noted: primary human coronary artery smooth muscle cells; actives raise or lower the signal.

Read-out in assay [8]: Monocyte Chemoattractant Protein-1 (MCP1), CCL2 (gene 6347)
Put plainly: BSK_CASM3C_MCP1: BioMAP Diversity Plus: CASM3C Assay for Monocyte Chemoattractant Protein-1 (MCP1) Biomarker Activity (AID 2283046).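 Also: MCP-1 level quantified by ELISA 24 h after dosing.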 To be noted: primary human coronary artery smooth muscle cells; actives raise or lower the signal.

Assay [9] is described as follows: BSK_CASM3C_Proliferation: Cell Proliferation Assessment in the BioMAP Diversity Plus: CASM3C Assay (AID 2283047).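 Also: sulforhodamine B total protein stain as relative cell number at 560 nm; sub-confluent cells exposed 48 h before staining; fitted both ways against DMSO so gain or loss of cell number.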 To be noted: primary human coronary artery smooth muscle cells.
Read-out in assay [10]: Monokine induced gamma interferon (MIG), CXCL9 (gene 4283)
Put plainly: BSK_CASM3C_MIG: BioMAP Diversity Plus: CASM3C Assay for Monokine induced gamma interferon (MIG) Biomarker Activity (AID 2283048).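 Also: MIG protein level measured by ELISA.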 To be noted: primary human coronary artery smooth muscle cells; actives raise or lower the signal.

What is called AC50 is the midpoint of the concentration-response curve, whichever way the signal moves.

In the case of `S=C(S)NCCNC(=S)S.[Mn+2].[S-]C([S-])=NCCN=C([S-])[S-].[Zn+2]`, the outcome in [1], in [2], in [3], in assay [4], in assay [5] and in assay [6] was inactive. Moreover, the result in [7], in assay [8], in assay [9] and in assay [10] was inactive. Also, the AC50 in assay [5] is 10 µM (active); in assay [6], 5.89 µM (active); in assay [7], 10 µM (active) and 5.32 µM (active); in [9], 14.2 µM (active) [middle of 4 runs].

Consider `CC(=O)S[C@@H]1CC2=CC(=O)CC[C@]2(C)[C@H]2CC[C@@]3(C)[C@@H](CC[C@@]34CCC(=O)O4)[C@H]12`, for which the outcome in assay [1], in assay [2], in assay [3], in [6], in assay [7] and in assay [10] was inactive. Moreover, the AC50 in assay [4] is 23.6 µM (active); in assay [5], 27.3 µM (active); in [8] it was 20 µM (active); in assay [9], 31.4 µM (active).

As for `COC(=O)c1ccccc1C(=O)O`, the outcome in [1], in assay [2], in assay [3], in assay [4], in assay [5] and in [6] was inactive. The result in assay [7], in assay [8], in [9] and in [10] was inactive.

Turning to `CCC(C)OC(=O)N1CCCCC1CCO` (stereo unspecified), the result in assay [1], in [2], in [3], in assay [4], in [5] and in [6] was inactive. Besides, the result in [7], in assay [8], in assay [9] and in assay [10] was inactive.

Consider `c1ccc2[nH]c(-c3cscn3)nc2c1`, for which the result in [1], in assay [2], in [3], in [4], in assay [5] and in [6] was inactive. Further, the result in assay [7], in [8], in assay [9] and in [10] was inactive.

With `COC(=O)c1cccc(C)c1S(=O)(=O)NC(=O)Nc1nc(OCC(F)(F)F)nc(N(C)C)n1`, the result in [1], in assay [2], in assay [3], in assay [4], in assay [5] and in assay [6] was inactive. Besides, the outcome in assay [7], in assay [8], in [9] and in assay [10] was inactive.

For the compound `N#CSCSc1nc2ccccc2s1`, the AC50 in assay [1] is 5.42 µM (active) and 11.5 µM (active); in assay [2] it was 8.6 µM (active) and 36.5 µM (active); in [3] it was 5.25 µM (active); in assay [4], 10.8 µM (active) and 31.2 µM (active); in [5], 2.62 µM (active) and 36.7 µM (active); in [6], 6.33 µM (active) and 26.9 µM (active). Further, the AC50 in assay [7] is 8.61 µM (active); in [8], 9.06 µM (active) and 29.6 µM (active); in [9], 1.33 µM (active) and 5.49 µM (active); in assay [10], 7.5 µM (active) and 18.8 µM (active). Besides, the outcome in [3] and in assay [7] was inactive.

Regarding `CSC(=O)c1cccc2nnsc12`, the result in [1], in [2], in [3], in [4], in assay [5] and in assay [6] was inactive. In addition, the outcome in [7], in assay [8], in [9] and in [10] was inactive.

With `CCOC(=O)[C@H](C)Oc1ccc(Oc2nc3ccc(Cl)cc3o2)cc1`, the result in [1], in assay [2], in assay [3], in [4], in assay [5] and in assay [6] was inactive. Moreover, the outcome in [7], in assay [8], in assay [9] and in assay [10] was inactive.

Take `C[C@]12CC[C@@H]3c4ccc(O)cc4C[C@@H](CCCCCCCCCS(=O)CCCC(F)(F)C(F)(F)F)[C@H]3[C@@H]1CC[C@@H]2O` (stereo partly specified): the result in [1], in assay [2], in assay [3], in assay [4], in assay [5] and in [6] was inactive. The outcome in assay [8], in assay [9] and in assay [10] was inactive. Besides, the half-maximal activity concentration (AC50) in assay [7] was 2.73 µM (active).

Regarding `CCCN(CCC)C(=O)SCC`, the result in assay [1], in [2], in assay [3], in assay [4], in assay [5] and in assay [6] was inactive. The outcome in [7], in assay [8], in assay [9] and in assay [10] was inactive.

Turning to `COc1c(Cl)ccc(Cl)c1C(=O)O`, the result in assay [1], in assay [2], in [3], in assay [4], in [5] and in [6] was inactive. Moreover, the result in assay [7], in [8], in assay [9] and in assay [10] was inactive.

As for `CN(C)C(=O)Nc1ccc(Cl)c(Cl)c1`, the outcome in assay [1], in assay [2], in [3], in assay [4], in assay [5] and in assay [6] was inactive. Further, the result in [7], in [8], in [9] and in [10] was inactive.

`COC(=O)c1c(Cl)nn(C)c1S(=O)(=O)NC(=O)Nc1nc(OC)cc(OC)n1`: the outcome in assay [1], in assay [2], in assay [3], in [4], in assay [5] and in assay [6] was inactive. For the same compound, the outcome in assay [7], in assay [8], in assay [9] and in [10] was inactive.
